# According to paper PMC7862700, “An all-to-all approach to the identification of sequence-specific readers for epigenetic DNA modifications on cytosine”:
# Columns and labels:
# Test in all cases: DAPPL (digital affinity profiling via proximity ligation, sequencing); 10 mM Tris-HCl pH 7.5, 50 mM NaCl, 1 mM DTT, 4% glycerol, room temperature, 30 min; GST-TFs on glutathione beads, 16-mer random dsDNA library, 0.1% formaldehyde crosslink after washing; high values mean tight binding
# [1] = molecular target: T1, FEV (Homo sapiens, UniProt Q99581 1-238); conditions: protein: recombinant; tags: N-terminal GST; dsDNA, one strand shown
# T1 sequence: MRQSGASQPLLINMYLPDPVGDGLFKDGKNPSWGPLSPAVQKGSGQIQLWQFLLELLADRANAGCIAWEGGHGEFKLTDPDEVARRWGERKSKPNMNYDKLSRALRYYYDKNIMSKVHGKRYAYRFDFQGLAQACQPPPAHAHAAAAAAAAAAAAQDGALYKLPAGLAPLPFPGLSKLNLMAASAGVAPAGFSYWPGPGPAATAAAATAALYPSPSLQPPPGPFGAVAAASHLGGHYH
# Method in brief: (§1)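 The binding signal reported is, for every hexamer, its read frequency for a factor over its read frequency for the tag-only sample. Reads came from pools of yeast-expressed, GST-fused human transcription factors on glutathione beads, barcoded with DNA and mixed with that sample, which were incubated with 200 nmole of a random double-stranded 16-mer DNA library in Tris/NaCl/DTT/glycerol buffer at room temperature for 30 min. After washing, the pools were crosslinked with 0.1% formaldehyde, proximity-ligated with BsaI/T4 ligase for 1 h at 37 °C, PCR-amplified and sequenced on an Illumina NextSeq500.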
# [2] = molecular target: ETV5 (Homo sapiens, UniProt P41161 1-510); conditions: protein: recombinant; tags: N-terminal GST; dsDNA, one strand shown
# Method in brief: as §1
# [3] = molecular target: HSF1 (Homo sapiens, UniProt Q00613 1-529); conditions: protein: recombinant; tags: N-terminal GST; chain copies: 3; dsDNA, one strand shown
# Method in brief: as §1
# [4] = molecular target: T2, SPIC (Homo sapiens, UniProt Q8N5J4 1-248); conditions: protein: recombinant; tags: N-terminal GST; dsDNA, one strand shown
# T2 sequence: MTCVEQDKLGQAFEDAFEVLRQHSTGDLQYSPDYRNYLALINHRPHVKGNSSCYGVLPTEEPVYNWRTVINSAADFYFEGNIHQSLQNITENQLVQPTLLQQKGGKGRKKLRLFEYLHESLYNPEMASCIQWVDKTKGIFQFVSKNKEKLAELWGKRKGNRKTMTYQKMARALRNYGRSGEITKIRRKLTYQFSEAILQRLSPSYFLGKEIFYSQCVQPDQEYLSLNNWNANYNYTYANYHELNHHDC
# Method in brief: as §1
# [5] = molecular target: ELF4 (Homo sapiens, UniProt Q99607 1-663); conditions: protein: recombinant; tags: N-terminal GST; dsDNA, one strand shown
# Method in brief: as §1
# [6] = molecular target: T3, ELK4 (Homo sapiens, UniProt P28324-2 1-405); conditions: protein: recombinant; tags: N-terminal GST; dsDNA, one strand shown
# T3 sequence: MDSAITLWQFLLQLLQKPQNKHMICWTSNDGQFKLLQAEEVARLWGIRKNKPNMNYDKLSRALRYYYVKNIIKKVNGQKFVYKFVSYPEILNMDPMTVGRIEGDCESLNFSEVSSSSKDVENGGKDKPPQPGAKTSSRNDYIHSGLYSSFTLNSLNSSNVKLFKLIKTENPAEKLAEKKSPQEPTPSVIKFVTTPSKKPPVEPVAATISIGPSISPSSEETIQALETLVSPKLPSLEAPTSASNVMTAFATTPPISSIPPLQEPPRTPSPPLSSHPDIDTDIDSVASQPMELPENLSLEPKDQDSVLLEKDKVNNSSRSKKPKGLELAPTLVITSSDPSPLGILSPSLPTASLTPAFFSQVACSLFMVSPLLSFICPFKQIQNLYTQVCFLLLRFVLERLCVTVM
# Method in brief: as §1
# [7] = molecular target: T4, ETV2 (Homo sapiens, UniProt O00321 1-342); conditions: protein: recombinant; tags: N-terminal GST; dsDNA, one strand shown
# T4 sequence: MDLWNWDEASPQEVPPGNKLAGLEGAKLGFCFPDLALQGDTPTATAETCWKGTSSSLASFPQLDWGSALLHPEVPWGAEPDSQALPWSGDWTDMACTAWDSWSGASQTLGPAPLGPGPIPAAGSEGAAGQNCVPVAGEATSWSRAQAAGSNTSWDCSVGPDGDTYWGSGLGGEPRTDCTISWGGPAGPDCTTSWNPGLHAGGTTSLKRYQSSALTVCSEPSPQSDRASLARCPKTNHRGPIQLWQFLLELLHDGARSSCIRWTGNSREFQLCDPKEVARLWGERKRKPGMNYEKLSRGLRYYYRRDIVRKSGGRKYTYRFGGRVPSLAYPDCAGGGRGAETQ
# Method in brief: as §1
# [8] = molecular target: T5, ELF3 (Homo sapiens, UniProt P78545 1-371); conditions: protein: recombinant; tags: N-terminal GST; dsDNA, one strand shown
# T5 sequence: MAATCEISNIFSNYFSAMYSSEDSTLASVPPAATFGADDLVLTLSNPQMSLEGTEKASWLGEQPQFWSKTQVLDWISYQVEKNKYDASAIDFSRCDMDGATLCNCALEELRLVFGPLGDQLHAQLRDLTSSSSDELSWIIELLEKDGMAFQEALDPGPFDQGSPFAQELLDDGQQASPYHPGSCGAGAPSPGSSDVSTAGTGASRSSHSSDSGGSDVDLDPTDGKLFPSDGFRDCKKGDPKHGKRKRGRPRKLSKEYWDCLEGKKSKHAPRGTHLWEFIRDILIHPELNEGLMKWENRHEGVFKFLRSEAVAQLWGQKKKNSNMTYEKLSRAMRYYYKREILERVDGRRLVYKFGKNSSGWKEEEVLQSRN
# Method in brief: as §1
# [9] = molecular target: CRX (Homo sapiens, UniProt O43186 1-299); conditions: protein: recombinant; tags: N-terminal GST; dsDNA, one strand shown
# Method in brief: as §1
# [10] = molecular target: ETV1 (Homo sapiens, UniProt P50549 1-477); conditions: protein: recombinant; tags: N-terminal GST; dsDNA, one strand shown
# Method in brief: as §1
# [11] = molecular target: T6, ERF (Homo sapiens, UniProt P50548 1-548); conditions: protein: recombinant; tags: N-terminal GST; dsDNA, one strand shown
# T6 sequence: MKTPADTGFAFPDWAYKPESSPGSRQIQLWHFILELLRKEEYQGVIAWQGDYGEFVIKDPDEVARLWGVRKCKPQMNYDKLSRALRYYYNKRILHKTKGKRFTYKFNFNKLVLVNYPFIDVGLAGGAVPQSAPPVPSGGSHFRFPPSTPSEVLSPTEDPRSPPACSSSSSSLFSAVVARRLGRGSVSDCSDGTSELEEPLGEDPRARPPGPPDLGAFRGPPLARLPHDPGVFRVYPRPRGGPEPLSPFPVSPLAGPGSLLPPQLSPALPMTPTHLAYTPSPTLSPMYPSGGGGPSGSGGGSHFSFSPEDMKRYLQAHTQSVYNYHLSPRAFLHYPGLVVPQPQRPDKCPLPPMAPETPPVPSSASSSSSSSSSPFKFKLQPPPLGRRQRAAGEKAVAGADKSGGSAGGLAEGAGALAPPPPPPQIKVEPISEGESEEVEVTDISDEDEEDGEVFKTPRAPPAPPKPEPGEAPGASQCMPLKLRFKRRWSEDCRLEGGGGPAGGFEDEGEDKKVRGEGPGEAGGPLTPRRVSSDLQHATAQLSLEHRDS
# Method in brief: as §1
# [12] = molecular target: T7, ETV3L (Homo sapiens, UniProt Q6ZN32 1-361); conditions: protein: recombinant; tags: N-terminal GST; dsDNA, one strand shown
# T7 sequence: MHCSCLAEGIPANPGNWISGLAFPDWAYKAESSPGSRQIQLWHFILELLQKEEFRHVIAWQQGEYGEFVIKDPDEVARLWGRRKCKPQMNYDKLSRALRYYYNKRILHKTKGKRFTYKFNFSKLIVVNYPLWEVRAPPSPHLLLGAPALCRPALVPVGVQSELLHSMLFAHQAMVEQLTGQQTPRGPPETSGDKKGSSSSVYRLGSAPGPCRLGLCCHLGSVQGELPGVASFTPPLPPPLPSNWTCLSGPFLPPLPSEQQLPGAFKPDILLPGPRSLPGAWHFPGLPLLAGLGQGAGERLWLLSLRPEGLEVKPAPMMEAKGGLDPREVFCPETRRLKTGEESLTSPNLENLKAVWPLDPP
# Method in brief: as §1
# [13] = molecular target: T8, ETS2 (Homo sapiens, UniProt P15036 1-469); conditions: protein: recombinant; tags: N-terminal GST; dsDNA, one strand shown
# T8 sequence: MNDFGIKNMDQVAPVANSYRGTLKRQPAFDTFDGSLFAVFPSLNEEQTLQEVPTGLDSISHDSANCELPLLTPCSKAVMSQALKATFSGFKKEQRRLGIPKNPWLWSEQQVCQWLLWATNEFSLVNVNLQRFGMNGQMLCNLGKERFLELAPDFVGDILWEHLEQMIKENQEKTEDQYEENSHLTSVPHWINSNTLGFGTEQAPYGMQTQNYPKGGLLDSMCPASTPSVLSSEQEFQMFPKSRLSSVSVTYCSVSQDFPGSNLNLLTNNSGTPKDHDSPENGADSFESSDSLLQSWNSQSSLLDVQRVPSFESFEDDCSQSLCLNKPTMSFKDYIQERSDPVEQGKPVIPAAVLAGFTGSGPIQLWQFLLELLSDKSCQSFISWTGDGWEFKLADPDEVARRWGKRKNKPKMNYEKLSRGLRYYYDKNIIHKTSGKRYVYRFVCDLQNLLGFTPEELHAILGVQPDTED
# Method in brief: as §1
# [14] = molecular target: T9, SPDEF (Homo sapiens, UniProt O95238 1-335); conditions: protein: recombinant; tags: N-terminal GST; dsDNA, one strand shown
# T9 sequence: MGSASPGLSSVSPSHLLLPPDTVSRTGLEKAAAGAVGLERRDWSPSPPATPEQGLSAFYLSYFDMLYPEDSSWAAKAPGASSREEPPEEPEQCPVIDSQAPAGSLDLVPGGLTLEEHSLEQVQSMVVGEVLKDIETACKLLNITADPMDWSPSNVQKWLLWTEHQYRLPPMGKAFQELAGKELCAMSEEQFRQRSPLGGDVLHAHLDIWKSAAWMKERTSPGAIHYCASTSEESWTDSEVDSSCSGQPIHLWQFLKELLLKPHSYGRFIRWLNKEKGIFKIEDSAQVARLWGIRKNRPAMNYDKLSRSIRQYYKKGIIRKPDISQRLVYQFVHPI
# Method in brief: as §1
# [15] = molecular target: T10, ETV7 (Homo sapiens, UniProt Q9Y603 1-341); conditions: protein: recombinant; tags: N-terminal GST; dsDNA, one strand shown
# T10 sequence: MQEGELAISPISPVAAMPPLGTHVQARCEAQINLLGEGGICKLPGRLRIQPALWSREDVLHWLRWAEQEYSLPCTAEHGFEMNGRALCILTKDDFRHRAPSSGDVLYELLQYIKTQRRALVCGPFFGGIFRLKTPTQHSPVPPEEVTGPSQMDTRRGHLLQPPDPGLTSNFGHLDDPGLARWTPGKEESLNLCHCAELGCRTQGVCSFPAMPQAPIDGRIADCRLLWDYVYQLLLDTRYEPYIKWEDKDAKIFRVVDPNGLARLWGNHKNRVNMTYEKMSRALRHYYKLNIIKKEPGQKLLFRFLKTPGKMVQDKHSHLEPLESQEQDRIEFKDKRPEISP
# Method in brief: as §1
# [16] = molecular target: T11, ELF5 (Homo sapiens, UniProt Q9UKW6-2 1-255); conditions: protein: recombinant; tags: N-terminal GST; dsDNA, one strand shown
# T11 sequence: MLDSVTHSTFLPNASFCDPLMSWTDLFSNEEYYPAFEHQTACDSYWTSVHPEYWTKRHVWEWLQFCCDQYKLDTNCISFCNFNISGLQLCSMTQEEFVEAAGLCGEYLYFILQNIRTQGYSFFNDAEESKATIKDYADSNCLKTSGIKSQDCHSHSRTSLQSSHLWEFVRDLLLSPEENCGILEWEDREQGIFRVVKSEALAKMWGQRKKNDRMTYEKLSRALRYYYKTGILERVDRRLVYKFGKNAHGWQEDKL
# Method in brief: as §1
# [17] = molecular target: T12, ETV3 (Homo sapiens, UniProt P41162-2 1-143); conditions: protein: recombinant; tags: N-terminal GST; dsDNA, one strand shown
# T12 sequence: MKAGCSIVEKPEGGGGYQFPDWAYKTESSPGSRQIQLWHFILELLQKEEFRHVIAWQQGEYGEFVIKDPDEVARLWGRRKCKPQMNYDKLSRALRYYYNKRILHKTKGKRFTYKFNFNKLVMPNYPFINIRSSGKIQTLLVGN
# Method in brief: as §1
# [18] = molecular target: ETV6 (Homo sapiens, UniProt P41212 1-452); conditions: protein: recombinant; tags: N-terminal GST; dsDNA, one strand shown
# Method in brief: as §1
# ETV1, sequence (P50549 whole entry): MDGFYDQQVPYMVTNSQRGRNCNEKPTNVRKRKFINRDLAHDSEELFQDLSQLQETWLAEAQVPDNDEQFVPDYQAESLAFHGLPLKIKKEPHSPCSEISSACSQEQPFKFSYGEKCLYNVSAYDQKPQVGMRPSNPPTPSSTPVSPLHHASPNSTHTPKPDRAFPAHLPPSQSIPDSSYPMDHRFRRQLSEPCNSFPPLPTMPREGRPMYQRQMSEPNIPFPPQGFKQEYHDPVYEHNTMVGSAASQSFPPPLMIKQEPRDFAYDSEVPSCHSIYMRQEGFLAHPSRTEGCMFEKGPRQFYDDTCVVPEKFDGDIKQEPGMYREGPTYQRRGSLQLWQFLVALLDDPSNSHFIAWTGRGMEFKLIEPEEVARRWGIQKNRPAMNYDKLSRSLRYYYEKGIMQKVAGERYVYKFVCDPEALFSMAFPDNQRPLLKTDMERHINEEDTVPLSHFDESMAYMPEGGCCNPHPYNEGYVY
# ETV5, sequence (P41161 whole entry): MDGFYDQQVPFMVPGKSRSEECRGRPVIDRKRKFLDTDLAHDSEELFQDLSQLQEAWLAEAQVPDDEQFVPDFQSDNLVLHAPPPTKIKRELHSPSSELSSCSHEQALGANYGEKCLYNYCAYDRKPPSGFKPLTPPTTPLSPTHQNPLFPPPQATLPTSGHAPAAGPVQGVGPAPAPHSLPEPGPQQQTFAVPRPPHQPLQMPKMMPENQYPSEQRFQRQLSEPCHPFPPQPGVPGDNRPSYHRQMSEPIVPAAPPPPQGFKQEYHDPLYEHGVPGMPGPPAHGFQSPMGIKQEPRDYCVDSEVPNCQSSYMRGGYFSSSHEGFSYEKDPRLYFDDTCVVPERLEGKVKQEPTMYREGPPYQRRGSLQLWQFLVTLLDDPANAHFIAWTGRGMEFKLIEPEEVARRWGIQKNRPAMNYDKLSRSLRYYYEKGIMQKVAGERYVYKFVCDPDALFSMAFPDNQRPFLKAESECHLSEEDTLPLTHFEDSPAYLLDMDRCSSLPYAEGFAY
# CRX, sequence (O43186 whole entry): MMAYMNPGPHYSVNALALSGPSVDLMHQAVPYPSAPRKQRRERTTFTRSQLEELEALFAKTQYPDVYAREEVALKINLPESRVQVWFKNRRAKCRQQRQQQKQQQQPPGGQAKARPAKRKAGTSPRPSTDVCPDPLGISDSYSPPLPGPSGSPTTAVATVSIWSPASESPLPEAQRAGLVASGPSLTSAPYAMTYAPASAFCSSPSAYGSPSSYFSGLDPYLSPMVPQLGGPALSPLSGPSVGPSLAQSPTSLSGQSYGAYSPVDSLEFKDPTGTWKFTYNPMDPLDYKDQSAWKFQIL
# ETV6, sequence (P41212 whole entry): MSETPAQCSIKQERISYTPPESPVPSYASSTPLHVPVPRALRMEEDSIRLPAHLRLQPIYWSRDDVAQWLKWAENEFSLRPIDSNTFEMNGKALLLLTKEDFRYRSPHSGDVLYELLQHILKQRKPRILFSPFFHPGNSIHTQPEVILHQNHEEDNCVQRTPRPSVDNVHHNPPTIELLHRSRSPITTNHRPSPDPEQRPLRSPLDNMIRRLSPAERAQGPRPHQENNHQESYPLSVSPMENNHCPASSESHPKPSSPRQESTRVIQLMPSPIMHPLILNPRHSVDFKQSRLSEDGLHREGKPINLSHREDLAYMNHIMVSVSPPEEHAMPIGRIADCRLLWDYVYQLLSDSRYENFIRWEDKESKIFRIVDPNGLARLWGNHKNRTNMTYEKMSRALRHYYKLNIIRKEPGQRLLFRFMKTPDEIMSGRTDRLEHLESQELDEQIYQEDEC
# HSF1, sequence (Q00613 whole entry): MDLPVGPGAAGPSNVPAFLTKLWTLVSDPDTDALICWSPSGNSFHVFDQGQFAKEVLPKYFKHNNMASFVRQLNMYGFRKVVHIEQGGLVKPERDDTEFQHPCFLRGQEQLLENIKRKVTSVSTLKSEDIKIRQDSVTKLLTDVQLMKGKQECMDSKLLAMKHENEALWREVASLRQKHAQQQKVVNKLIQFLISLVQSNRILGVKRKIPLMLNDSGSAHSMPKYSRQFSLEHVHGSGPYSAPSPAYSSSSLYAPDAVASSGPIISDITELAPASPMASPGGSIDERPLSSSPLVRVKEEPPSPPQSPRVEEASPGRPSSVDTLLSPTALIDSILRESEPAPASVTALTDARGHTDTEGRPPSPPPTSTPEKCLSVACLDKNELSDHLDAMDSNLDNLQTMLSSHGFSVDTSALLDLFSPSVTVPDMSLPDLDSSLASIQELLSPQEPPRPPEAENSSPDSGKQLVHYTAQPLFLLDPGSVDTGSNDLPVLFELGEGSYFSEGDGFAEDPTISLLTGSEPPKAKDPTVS
# ELF4, sequence (Q99607 whole entry): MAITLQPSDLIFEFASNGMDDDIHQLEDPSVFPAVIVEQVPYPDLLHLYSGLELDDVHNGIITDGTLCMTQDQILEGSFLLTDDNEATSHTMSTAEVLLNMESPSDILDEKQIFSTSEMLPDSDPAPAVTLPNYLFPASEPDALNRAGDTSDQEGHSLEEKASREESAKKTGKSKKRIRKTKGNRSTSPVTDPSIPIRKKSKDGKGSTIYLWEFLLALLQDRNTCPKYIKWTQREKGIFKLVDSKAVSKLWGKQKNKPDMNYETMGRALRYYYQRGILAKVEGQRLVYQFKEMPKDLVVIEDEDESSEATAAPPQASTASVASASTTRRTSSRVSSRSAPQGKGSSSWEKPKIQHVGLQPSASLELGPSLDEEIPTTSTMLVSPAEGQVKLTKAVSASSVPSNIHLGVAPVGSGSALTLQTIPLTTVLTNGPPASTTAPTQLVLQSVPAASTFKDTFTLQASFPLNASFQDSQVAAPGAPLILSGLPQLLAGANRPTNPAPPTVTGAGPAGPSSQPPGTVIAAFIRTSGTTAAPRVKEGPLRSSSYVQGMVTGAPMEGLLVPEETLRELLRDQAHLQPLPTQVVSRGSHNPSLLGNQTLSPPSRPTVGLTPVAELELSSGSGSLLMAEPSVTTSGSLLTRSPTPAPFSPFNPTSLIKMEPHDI
sequence,measurement,setting,value
ATTAGC,binding signal,[1],"1.05 fold enrichment (6-mer frequency, TF over GST control)"
same,binding signal,[2],"1.04 fold enrichment (6-mer frequency, TF over GST control)"
same,binding signal,[3],"1.87 fold enrichment (6-mer frequency, TF over GST control)"
same,binding signal,[4],"1.22 fold enrichment (6-mer frequency, TF over GST control)"
same,binding signal,[5],"1.15 fold enrichment (6-mer frequency, TF over GST control)"
same,binding signal,[6],"1.14 fold enrichment (6-mer frequency, TF over GST control)"
same,binding signal,[7],"1.13 fold enrichment (6-mer frequency, TF over GST control)"
same,binding signal,[8],"1.14 fold enrichment (6-mer frequency, TF over GST control)"
same,binding signal,[9],"2.83 fold enrichment (6-mer frequency, TF over GST control)"
same,binding signal,[10],"1.16 fold enrichment (6-mer frequency, TF over GST control)"
same,binding signal,[11],"1.09 fold enrichment (6-mer frequency, TF over GST control)"
same,binding signal,[12],"1.13 fold enrichment (6-mer frequency, TF over GST control)"
same,binding signal,[13],"1.13 fold enrichment (6-mer frequency, TF over GST control)"
same,binding signal,[14],"1.09 fold enrichment (6-mer frequency, TF over GST control)"
same,binding signal,[15],"1.17 fold enrichment (6-mer frequency, TF over GST control)"
same,binding signal,[16],"1.1 fold enrichment (6-mer frequency, TF over GST control)"
same,binding signal,[17],"1.16 fold enrichment (6-mer frequency, TF over GST control)"
same,binding signal,[18],"1.1 fold enrichment (6-mer frequency, TF over GST control)"
